In PubChem BioAssay AID504332 (National Center for Advancing Translational Sciences (NCATS), 2011):
The whole screen tested about 350,000 compounds, of which about 31,000 (8.9%) were called active. Inconclusive results (about 15%) are left out. The sample holds actives, similar compounds and a random draw of the others, so the mix is not that of the screen. The call rests on the fitted dose curve; in most records, active means well fitted inhibition curve with a large enough effect; inconclusive means small, poorly fitted or top-dose-only effect; inactive means no such curve, though single readings can be large or run the other way.

Each compound was assayed against Histone-lysine N-methyltransferase EHMT2 (Homo sapiens) (UniProt Q96KQ7) (assay: qHTS Assay for Inhibitors of Histone Lysine Methyltransferase G9a). Details: G9a H3K9 monomethylation, AlphaScreen, 2 h; series mostly up to 59 µM; activity, negative = inhibition: at the top concentration.
In short: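 Enzyme 20 nM + cpd, 15 min RT; add b-H3K9 pep 500 nM / SAM 20 uM; 2 h RT; anti-H3K9me1 Ab 0.5 ug/mL + SA donor / anti-rabbit acceptor beads 20 ug/mL each, 10 min; AlphaScreen read.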
Further: nearly all actives have a fitted effect of over 75% in size.
On the % scale 0 is the no-effect control and ±100 the full control effect; potency means the concentration at half of the fitted maximal effect.

Sequence of Histone-lysine N-methyltransferase EHMT2 (Homo sapiens) (Q96KQ7 913-1193 limits assumed): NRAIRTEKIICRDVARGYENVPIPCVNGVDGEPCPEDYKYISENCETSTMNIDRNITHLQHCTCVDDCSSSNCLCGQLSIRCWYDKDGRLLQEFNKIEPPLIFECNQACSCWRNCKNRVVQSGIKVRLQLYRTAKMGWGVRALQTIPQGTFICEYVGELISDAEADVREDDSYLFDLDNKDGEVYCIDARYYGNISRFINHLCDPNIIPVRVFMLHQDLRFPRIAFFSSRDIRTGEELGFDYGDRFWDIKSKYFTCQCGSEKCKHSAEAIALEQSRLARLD

activity, negative = inhibition, inactive:
CN1CCN(CC(=O)Nc2sc3c(c2C#N)CCC(C(C)(C)C)C3)CC1 (stereo not given) 2.75% [at 12.7 µM]
Nc1nc(SCC(=O)Nc2ccc(Cl)c([N+](=O)[O-])c2)n[nH]1 -3.46% [at 12.7 µM]
Nc1ccc(C(=O)NCc2ccccc2)cc1 -1.36% [at 102 µM]
O=C(Nc1ccccc1-c1ccccc1)c1ccccc1[N+](=O)[O-] 6.77% [at 102 µM]
COc1ccc(-n2cnnc2SCC(=O)Nc2cccc([N+](=O)[O-])c2)cc1 -3.5% [at 102 µM]
Cn1ccnc1SCC(=O)Nc1ccc2c(c1)OCCO2 34.5% [at 102 µM]
Cc1nn(-c2ccccc2)c(Cl)c1C(=O)Nc1ccccc1 50.1% [at 12.7 µM]
Cc1cc(N2CCN(S(=O)(=O)c3ccc(C)c(C)c3)CC2)c2ccccc2n1 22.6% [at 12.7 µM]
CCOC(=O)C1CCN(C(=O)c2cccc(S(=O)(=O)N(CC)c3ccccc3)c2)CC1 -14.3% [at 12.7 µM]
Cc1ccc(N2C(=O)CC(N3CCSCC3)C2=O)c(C)c1 (stereo not given) -5.6% [at 102 µM]
Cc1cccc(NC(=O)Cn2nc(-c3ccc(Cl)cc3)c3ccccc3c2=O)c1 27.7%
C/C(=N\NC(=O)COc1c(C)cccc1C)c1cccs1 26.6% [at 102 µM]
O=C1COc2ccc(C(=O)CSc3ccc(Br)cc3)cc2N1 8.05% [at 12.7 µM]
COc1cccc(/C=C/C(=O)OCC(=O)N2CCN(c3ccccc3)CC2)c1 -4.22% [at 12.7 µM]
O=C(CN1C(=O)NC2(CCCCC2)C1=O)N1CCN(C(=O)c2cccs2)CC1 -17% [at 2.33 µM]
O=C(CSc1oc(-c2ccco2)nc1S(=O)(=O)c1ccccc1)c1ccc(Cl)cc1 -33.3%
C=CCn1c2ccccc2c2nnc(SC(CC)C(=O)Nc3nc(C)c(C(=O)OCC)s3)nc21 (stereo not given) 6.8% [at 102 µM]
CCCNC(=O)c1ccc(Cn2c(SCC(N)=O)nc3ccccc3c2=O)cc1 2.19%
O=C(c1cccs1)c1cn(CCOc2ccc(Cl)cc2)c2ccccc12 -2.07%
COc1ccc(OC)c(CNC(=O)Cn2nc(C)c3c(C)n(-c4ccccc4)nc3c2=O)c1 0.0803%
CCOc1ccc(NC(=O)COc2ccc(C(=O)N3CCC(C(N)=O)CC3)cc2OC)cc1 4.45% [at 0.501 µM]
COc1ccccc1NC(=O)Cn1cnc2ccc(S(=O)(=O)N3CCC(C)CC3)cc2c1=O -0.173%
CC(CCN1CCN=C1N(C)C)c1ccccc1 (stereo not given) 11.1% [at 2.33 µM]
CC(C)C(C)(C#N)NC(=O)CSc1nncn1-c1ccccc1 (stereo not given) 10.8% [at 102 µM]
O=C(NCCCn1ccnc1)c1ccccc1F 24.5% [at 102 µM]
COc1ccc(C)cc1N(CC(=O)N1CCC(C)CC1)S(=O)(=O)c1ccc(C)cc1 -37.9%
COc1cc(C(=O)NCC(=O)NCCSc2ccc(Br)cc2)cc(OC)c1OC 10% [at 0.501 µM]
CCOc1ccc(NC(=O)Cn2cc(C(=O)c3ccc(C)cc3)c(=O)c3cc4c(cc32)OCCO4)cc1 14.7%
CC(=O)CCC(=O)c1ccc2ccccc2c1 18.9%
CCc1ccc(N2C(=O)CN(S(=O)(=O)CC)CC2(C)C(=O)NC2CCCCC2)cc1 (stereo not given) 4.02%
COc1ccc(-n2c(C)nc3c(cnn3-c3ccc(F)cc3)c2=O)cc1 0.269%
CCOc1ccccc1-n1c(SCC(=O)NCc2ccco2)nnc1-c1ccncc1 -44.9%
Cc1ccc(S(=O)(=O)NCCNC(C)c2ccc(Br)cc2)cc1 (stereo not given) -1.1% [at 12.7 µM]
COCCNC(=O)c1ccc2c(c1)N(Cc1cccc(Cl)c1)C(=O)c1ccccc1S2(=O)=O 2.78%
COc1ccc(C2CC(=O)Nc3c2c(=O)nc2c(C)cccn32)cc1OC (stereo not given) -13.1%
O=C(CN1CCN(S(=O)(=O)c2cccc(Cl)c2)CC1)N1CCCCC1 6.11% [at 12.7 µM]
Cc1ccc2ncc(C(=O)Nc3ccc(OC(F)(F)F)cc3)c(=O)n2c1 -23.6%
O=C(NC1CCCCC1)C1c2ccccc2C(=O)N1Cc1ccco1 (stereo not given) -38.1% [at 102 µM]
Cc1cc(C)c(-c2n[nH]c3c2C(c2ccccc2F)N(CCO)C3=O)c(O)c1 (stereo not given) 19.7%
C=CCc1cccc(/C=N/NC(=O)COc2ccc(-n3cnnn3)cc2)c1O -11.3% [at 102 µM]
O=C(NCCC1CCCCN1S(=O)(=O)c1ccc(F)cc1)C(=O)NC1CC1 (stereo not given) 16.1% [at 0.501 µM]
O=C(Oc1cccc(C(=S)N2CCOCC2)c1)c1cccc(Cl)c1 -2.25% [at 102 µM]
Cc1nc2nc(SCC(=O)NC3CCC(C)CC3)nn2c(C)c1Cc1ccccc1Cl (stereo not given) -39.2%
CC(=O)Nc1ccc(SC[C@H](Cc2ccccc2)N2CC[C@@H](C)CCC2=O)cc1 -3.36% [at 0.501 µM]
CCc1cccc(NC(=O)CSc2nccn2C)c1 -3.93%
O=C(Nc1c2c(nn1-c1ccc(F)cc1)CS(=O)C2)C12CC3CC(CC(C3)C1)C2 (stereo not given) -7.51% [at 102 µM]
Cc1cccc(C(=O)NCCCN2CCCC2=O)c1 16.7% [at 102 µM]
Cc1ccccc1OCC(=O)Nc1ccc2c(c1)ncn2C -10.2% [at 0.501 µM]
COc1ccc(C(=O)c2c3ccc([N+](=O)[O-])cc3[n+]([O-])n2CCCN)cc1 -22.2% [at 2.33 µM]
CCC(=O)N1CCc2cc(S(=O)(=O)NC(CC(C)C)C(=O)NCCc3cccc(C)c3)ccc21 (stereo not given) -2.04%
Cc1ccc(NC(=O)CSc2nc3ccccc3c3nc(CCn4cncc4C)nn23)cc1F -31.7%
CCCNC(=O)c1onc(CSc2ccc(F)cc2)c1C(=O)NC(C)C 20% [at 2.33 µM]
c1ccc2cc(CCCc3cc4ccccc4cn3)ncc2c1 5.78% [at 0.501 µM]
CCOC(=O)CN1C(C(=O)c2ccccc2)=C(OC(=O)C(C)(C)C)c2ccccc2S1(=O)=O -8.05%
COc1ccc(S(=O)(=O)n2cnc3ccccc32)c(C)c1 9.88% [at 102 µM]
COc1ccccc1-c1nc(C#N)c(N2CCC(C(N)=O)CC2)o1 -5.97% [at 102 µM]
O=C(CN1C(=O)CCC1=O)Nc1ccc(S(=O)(=O)N2CCOCC2)cc1 7.29%
COc1ccc(NC(=O)CCC(=O)Nc2nnc(C3CCCCC3)s2)cc1 -0.257% [at 102 µM]
Cc1ccc(S(=O)(=O)N(C)CC(=O)NCC(c2ccc(F)cc2)N2CCOCC2)cc1 (stereo not given) 19.1% [at 12.7 µM]
Cc1ccc(CNC(=O)CSc2c3c(nc4cc(Cl)ccc24)CCCC3)cc1 -3.31%
Cc1ccc(S(=O)(=O)NCCC(=O)NCc2ccc(Cl)cc2)cc1C 3.24%
COC(=O)c1ccc(NC(=O)CCc2c(C)nn(-c3ccc(N4CCCC4)nn3)c2C)cc1 0.28%
C[C@H]1[C@H]2c3nc4ccccc4n3C[C@H]1ON2C1CCCCC1 20.1% [at 102 µM]
Cc1ccc(-n2c(SCC(=O)N3CCC(C(=O)O)CC3)nc3ccccc3c2=O)cc1C -50.2% [at 102 µM]
CC1(C)O[C@@H]2[C@H](O1)[C@@H](CO)O[C@H]2n1c(N2CCCCC2)nc2c(N)ncnc21 9.14% [at 0.501 µM]
Cc1ccccc1N1CC(C(=O)Nc2ccc(S(=O)(=O)N3CCCC3)cc2)CC1=O (stereo not given) 20.1% [at 2.33 µM]
CC(OC(=O)CCCOc1ccccc1)C(=O)Nc1ccc(Cl)cn1 (stereo not given) 34.7% [at 102 µM]
COc1ccccc1N1CC(C(=O)Nc2nnc(SCC(=O)NC(C)C)s2)CC1=O (stereo not given) 14.1% [at 12.7 µM]
Cc1ccc2oc3c(c(=O)c2c1)C(c1ccc([N+](=O)[O-])cc1)N(CCCN1CCOCC1)C3=O (stereo not given) -4.28%
COc1ccc(N(CCC(=O)NCCc2ccccc2)S(=O)(=O)c2ccc(C)cc2C)cc1 12.2% [at 12.7 µM]
COc1ccc(C(C#N)(CC(=O)O)c2cnccn2)cc1OC (stereo not given) 3.29% [at 2.33 µM]
Cc1ccc(CCNC(=O)Cn2c(-c3cccs3)cc3cc(F)ccc32)cc1 1.67%
O=C1C=C(c2cc(C(F)(F)F)cc(C(F)(F)F)c2)C[C@@H](c2ccc3c(c2)OCO3)C1 10.2% [at 0.501 µM]
Cc1ccc(Cn2c(=O)n(-c3ccc(C)cc3)c(=O)c3c2c2cc(C)ccc2n3C)cc1 -5.57%
CS(=O)(=O)N(CC(=O)Nc1ccc(F)cc1F)c1cccc([N+](=O)[O-])c1 1.69%
COc1ccc(OC)c2sc(N3CCN(C(=O)C4COc5ccccc5O4)CC3)nc12 (stereo not given) -41.3%
COc1ccc(NC(=O)COC(=O)Cn2c(C)nc3ccccc32)cc1OC -1.35% [at 102 µM]
CCN1C(=O)[C@@H]2[C@@H](c3ccc(-c4ccc(OC)cc4)c(OC)c3)N3CCC[C@@]3(C(=O)OC)[C@@H]2C1=O -8.12% [at 2.33 µM]

Potency, active:
COc1ccccc1N(C(=O)Cn1nnc2ccccc21)C(C(=O)NCc1ccco1)c1ccc(C)o1 (stereo not given) 50.1 µM
C=CCOc1c(CNn2cn[nH]c2=S)cccc1OC 20 µM
Cc1cccc(C)c1NC(=O)C1(C)c2cccc[n+]2CC(=O)N1Cc1cccs1 (stereo not given) 14.1 µM
CCN(CC)CCn1c(=S)[nH]c2ncccc2c1=O 15.8 µM
Cc1cc(/C=C2/SC(=O)N(CC(=O)N3CCCC3)C2=O)c(C)n1C 50.1 µM
COc1ccc(-n2c(-c3ccc(OC)c(OC)c3)n[nH]c2=S)cc1 5.62 µM
Cc1cc(NC(=O)COC(=O)COc2ccc(Cl)cc2C)c([N+](=O)[O-])cc1C 8.91 µM
COc1ccc(C(=O)NC(=O)CSc2nnc(-c3ccco3)n2-c2ccccc2)cc1 89.1 µM
COc1cc(CN2CCC(n3nccc3NC(=O)CCCc3ccccc3)CC2)ccc1O 70.8 µM
Fc1ccc(-c2ccc(-c3nn4c(-c5ccco5)nnc4s3)o2)cc1 15.8 µM
COc1cc(/C=C2/C(=O)ON=C2C)ccc1OCc1cccc(F)c1 50.1 µM
CC(=O)c1sc(N2C(=O)c3oc4ccccc4c(=O)c3C2c2ccc(C)cc2)nc1C (stereo not given) 2 µM
Cc1cccc(N2CCN(C3=C(c4ccccc4)C(=O)c4ccccc43)CC2)c1C 3.55 µM
COc1cccc(/C=N/NC(=O)c2[nH]nc3c2CCc2ccccc2-3)c1O 50.1 µM
CCCC1(C(=O)OCC)NC(c2ccc(N(C)C)cc2)C2C(=O)N(c3ccc4c(c3)OCCO4)C(=O)C21 (stereo not given) 8.91 µM
N#Cc1ccsc1NC(=O)CN1CCN(S(=O)(=O)c2cc(Cl)ccc2Cl)CC1 50.1 µM
Cc1ccc(Oc2ccc(N)cc2)cc1 50.1 µM
